Out of some 68,000 compounds screened, about 2,700 (4%) showed an effect of 50% or more. The list comes from a sample in which strong results are over-represented; it also holds similar structures and randomly drawn compounds.
What follows are compounds tested on Plasmodium berghei (assay: Screen against P. berghei liver stage (PbLuc), transformed with Luciferase, at 2uM). Conditions: tested at 2 uM.
Assay type: functional, HepG2

SMILES	INHIBITION [%]
Cc1nc(O)c2nnn(C[C@H]3CCCN3C(=O)C(C)(C)C)c2n1	-47.12
CC(NC(=O)N(C)Cc1cccc(OC(F)F)c1)c1nncn1C (stereo not given)	59.03
Cc1nccn1C1CCCN(C(=O)c2cccc(S(C)(=O)=O)c2)C1 (stereo not given)	5.72
Cn1ccc(C(=O)N2C[C@@H]3CN(CC4CC4)CCO[C@@H]3C2)n1	42.79
Cc1cc(C)cc(N(C)S(=O)(=O)c2cc(C(=O)O)cs2)c1	-8.84
CCc1cc(=O)[nH]c(SCc2ccccn2)n1	8.41
CCCC(=O)N(CCCN1CCOCC1)c1nc2c(C)c(C)ccc2s1	-3.67
Cc1ccc(Cn2cc(C)c(N)n2)cc1	-20.05
CCCS(=O)(=O)NC(C)C(=O)NCc1ccc(N2CCCC2)nc1 (stereo not given)	-5.15
CCCc1nnc(NCc2ccc(OC)c(C#N)c2)o1	48.21
Cc1sc(-c2ccco2)nc1C(=O)N(CC1CCOC1)C1CC1 (stereo not given)	-33.43
CCC(NC(=O)C1CCN(S(C)(=O)=O)CC1)c1ccc(C)cc1C (stereo not given)	20.49
Cc1cc(Cc2ccccc2F)cc(C2CCCNC2)n1 (stereo not given)	4.91
Cc1nc(N2CCCCC2)ncc1-c1cc(=O)[nH]c(N2CCCC2)n1	17.48
CCc1ccc(C(=O)N2C[C@@H]3COC[C@@H](C(=O)NC)[C@@H]3C2)cc1	-10.98
Cc1cccc(C(=O)N2CCCCC2c2ccc(CN(C)C)cc2)n1 (stereo not given)	-32.59
O=C(NCCc1ccncc1)[C@H]1C[C@@H]2CCN(c3nncs3)C[C@H]2O1	62.15
CC(Cn1cncn1)NC1CCN(Cc2cccc(O)c2)CC1 (stereo not given)	-6.77
COc1ccc(CC(=O)N2CC[C@@H]3[C@H](CC2)N(C)CCS3(=O)=O)cc1	24.64
CC1CCN(Cc2c(C(C)C)[nH]c3ncccc23)CC1	-9.61
Cc1cnn(CC2CN(CCCc3nc4ccccc4o3)CCO2)c1 (stereo not given)	5.14
CNc1cc(C2CCCN2C(=O)c2ccc3oc(=O)n(C)c3c2)ccn1 (stereo not given)	11.71
Cc1ccc(CC(=O)Nc2cc(C(C)C)n[nH]2)cn1	29.54
CCN(C)C[C@@H]1CN(S(=O)(=O)c2cccc(C#N)c2)C[C@@H]1CO	14.82
CCC1(C)Cc2ccccc2-c2nc(NCCCO)nc(O)c21 (stereo not given)	44.7
CC(C)OC(=O)c1ccc(Cl)c(NC(=O)NCCN2CCOCC2)c1	50.94
CCC[C@H]1CN(CCOC)C[C@@H]1NC(=O)Cn1cc(C)cn1	-17.99
COc1ccc(F)c(F)c1CN1CCC2(CC1)[C@H](O)C[C@@H]2OCCN	57.75

SMILES	INHIBITION [%]
NC(=O)COc1ccc(CN2CCC(O)(CN3CCCCC3)C2)cc1Cl (stereo not given)	-32.93
CCn1cc(NC(=O)C2CCN(Cc3noc(C4CC4)n3)CC2)cn1	66.2
COCC(=O)NCC1(COc2cccnc2)C[C@@H](O)[C@@H](O)C1 (stereo not given in full)	-40.44
CN(C(=O)c1cc(F)ccc1F)[C@@H]1CC[C@@H](O)[C@@H]1O	41.21
CC(NCC1CCN(CCO)CC1)c1ccc(F)c(Cl)c1 (stereo not given)	-111.19
CN(C)C(=O)CN1CCOCC2(CCN(CC3CCOC3)CC2)C1 (stereo not given)	82.53
COc1ccccc1-n1nc(C(C)C)nc1Cc1nnc(N)s1	49.32
O=C(NCCCO)c1nnsc1-c1ccc(Cl)cc1	34.52
CN(C)S(=O)(=O)N1CCC2(COCc3cnc(-c4cccnc4)nc32)C1 (stereo not given)	19.51
CN(C)C(=O)CN1CCC2(CCN(S(C)(=O)=O)CC2)C1=O	39.73
CC1(C)CC(N(Cc2cccnc2)Cc2cccc(F)c2)CC(C)(C)N1	-4.26
O=C([C@@H]1CCO[C@@H]2CCN(CC3CCOCC3)C[C@H]21)N1CCCO1	-3.19
Cc1noc(C)c1CN1C[C@@H]2COC[C@H](C(=O)N3CCCCO3)[C@@H]2C1	-60.98
CC(C)c1nnc2n1CCN(Cc1ccc3c(c1)OCO3)CC2	-21.23
NS(=O)(=O)N1CCc2ccc(NC(=O)Cc3ccccc3F)cc21	60.14
Cn1cnnc1C1CCN(C(=O)Cc2ccc3c(c2)OCCO3)CC1	5.14
N#Cc1ccc(CS(=O)(=O)NC(=O)c2ccc3c(c2)COC3)cc1	-14.32
Cc1cccc(N2CCC3(CCCN3Cc3cn(C)nc3C)CC2)n1	50.32
O=C(NCCn1ccnc1)N1CCN(Cc2ccco2)CC1	54.28
CN(CCCOc1ccccc1Cl)C(=O)CN1C(=O)CCNC1=O	27.67
COc1c(CNCCNC(=O)c2ccc(C)c(F)c2)c(C)nn1C	-45.21
O=C(O)c1ccccc1-c1ccc(CNC(=O)C2CCOCC2)cc1	22.95
CN1C[C@@H](NC(=O)C(C)(C)C)C[C@H]1C(=O)NCc1ncc[nH]1	67.85
c1cc(CN2CCC3(CC2)COC(COCC2CC2)C3)co1 (stereo not given)	15.02
O[C@H]1CCN(CC2CC2)[C@H]1Cc1ccncc1	55.7
O=C([C@@H]1COC[C@H]2CN(C3CCOCC3)C[C@H]21)N1CCCCO1	59.77
CC1COCCN1C(=O)c1cnccn1 (stereo not given)	-108.55
